Columns and labels:
Test in all cases: DAPPL (digital affinity profiling via proximity ligation, sequencing); 10 mM Tris-HCl pH 7.5, 50 mM NaCl, 1 mM DTT, 4% glycerol, room temperature, 30 min; GST-TFs on glutathione beads, 16-mer random dsDNA library, 0.1% formaldehyde crosslink after washing; high values mean tight binding
Settings in all cases: protein: recombinant; tags: N-terminal GST; dsDNA, one strand shown
ETV1 = ETV1 (Homo sapiens, UniProt P50549 1-477)
Method in brief: (§1)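 In yeast, human transcription factors were expressed with a GST fusion, then pulled down on glutathione beads and given DNA barcodes. Pooled with a tag-only sample, they were exposed to 200 nmole of a 16-mer random double-stranded DNA library (Tris/NaCl/DTT/glycerol buffer, room temperature, 30 min), washed, crosslinked with 0.1% formaldehyde, proximity-ligated using BsaI/T4 ligase for 1 h at 37 °C, PCR-amplified and read on an Illumina NextSeq500. Each hexamer's frequency of reads for a factor, divided by the matching frequency for the tag-only sample, gives the binding signal.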

ERF = biological target: T1, ERF (Homo sapiens, UniProt P50548 1-548)
T1 sequence: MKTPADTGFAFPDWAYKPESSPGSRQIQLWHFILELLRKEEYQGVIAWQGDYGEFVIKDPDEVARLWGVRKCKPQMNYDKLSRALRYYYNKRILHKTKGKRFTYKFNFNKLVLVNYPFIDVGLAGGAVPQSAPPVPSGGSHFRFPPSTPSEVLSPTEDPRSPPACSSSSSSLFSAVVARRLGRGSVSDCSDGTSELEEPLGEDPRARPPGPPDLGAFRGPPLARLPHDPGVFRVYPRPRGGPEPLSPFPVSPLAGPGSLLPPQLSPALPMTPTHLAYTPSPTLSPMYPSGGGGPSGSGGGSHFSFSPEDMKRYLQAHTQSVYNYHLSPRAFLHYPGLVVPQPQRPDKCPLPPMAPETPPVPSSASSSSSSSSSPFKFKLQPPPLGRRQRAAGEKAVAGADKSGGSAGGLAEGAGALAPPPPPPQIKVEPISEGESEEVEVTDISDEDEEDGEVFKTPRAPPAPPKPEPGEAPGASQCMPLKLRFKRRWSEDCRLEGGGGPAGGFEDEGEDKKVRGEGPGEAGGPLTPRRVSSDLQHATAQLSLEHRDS
Method in brief: as §1

ETV3L = biological target: T2, ETV3L (Homo sapiens, UniProt Q6ZN32 1-361)
T2 sequence: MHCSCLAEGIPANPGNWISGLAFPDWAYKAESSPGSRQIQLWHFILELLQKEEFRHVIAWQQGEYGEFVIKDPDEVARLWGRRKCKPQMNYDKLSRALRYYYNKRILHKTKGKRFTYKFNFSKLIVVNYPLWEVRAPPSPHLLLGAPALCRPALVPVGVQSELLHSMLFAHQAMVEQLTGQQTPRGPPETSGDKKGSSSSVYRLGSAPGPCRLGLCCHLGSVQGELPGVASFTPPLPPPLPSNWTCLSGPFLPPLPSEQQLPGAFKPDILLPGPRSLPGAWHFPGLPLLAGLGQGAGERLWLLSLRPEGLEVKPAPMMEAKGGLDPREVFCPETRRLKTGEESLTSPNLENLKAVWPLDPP
Method in brief: as §1

ETS2 = biological target: T3, ETS2 (Homo sapiens, UniProt P15036 1-469)
T3 sequence: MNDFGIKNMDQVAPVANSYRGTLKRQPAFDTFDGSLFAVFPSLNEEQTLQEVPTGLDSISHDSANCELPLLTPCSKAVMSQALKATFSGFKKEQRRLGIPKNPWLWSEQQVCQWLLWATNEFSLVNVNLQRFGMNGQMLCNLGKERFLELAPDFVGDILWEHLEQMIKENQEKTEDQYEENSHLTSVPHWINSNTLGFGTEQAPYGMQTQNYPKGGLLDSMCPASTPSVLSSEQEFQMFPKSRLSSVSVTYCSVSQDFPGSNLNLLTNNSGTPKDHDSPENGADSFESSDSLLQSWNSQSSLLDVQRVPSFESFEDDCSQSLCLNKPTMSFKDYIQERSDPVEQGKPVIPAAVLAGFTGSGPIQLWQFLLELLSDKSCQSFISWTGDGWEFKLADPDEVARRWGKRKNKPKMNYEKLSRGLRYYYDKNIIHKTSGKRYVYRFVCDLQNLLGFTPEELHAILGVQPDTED
Method in brief: as §1

SPDEF = biological target: T4, SPDEF (Homo sapiens, UniProt O95238 1-335)
T4 sequence: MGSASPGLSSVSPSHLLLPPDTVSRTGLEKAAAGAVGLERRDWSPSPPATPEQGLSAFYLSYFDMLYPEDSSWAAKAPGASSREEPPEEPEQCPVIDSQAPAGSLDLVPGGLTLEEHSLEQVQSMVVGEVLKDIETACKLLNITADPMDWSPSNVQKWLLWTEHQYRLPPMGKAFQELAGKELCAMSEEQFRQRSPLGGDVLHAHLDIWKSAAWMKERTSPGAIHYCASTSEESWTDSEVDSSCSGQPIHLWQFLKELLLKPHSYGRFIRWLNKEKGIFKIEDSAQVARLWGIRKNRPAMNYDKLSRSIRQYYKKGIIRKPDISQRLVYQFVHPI
Method in brief: as §1

ETV7 = biological target: T5, ETV7 (Homo sapiens, UniProt Q9Y603 1-341)
T5 sequence: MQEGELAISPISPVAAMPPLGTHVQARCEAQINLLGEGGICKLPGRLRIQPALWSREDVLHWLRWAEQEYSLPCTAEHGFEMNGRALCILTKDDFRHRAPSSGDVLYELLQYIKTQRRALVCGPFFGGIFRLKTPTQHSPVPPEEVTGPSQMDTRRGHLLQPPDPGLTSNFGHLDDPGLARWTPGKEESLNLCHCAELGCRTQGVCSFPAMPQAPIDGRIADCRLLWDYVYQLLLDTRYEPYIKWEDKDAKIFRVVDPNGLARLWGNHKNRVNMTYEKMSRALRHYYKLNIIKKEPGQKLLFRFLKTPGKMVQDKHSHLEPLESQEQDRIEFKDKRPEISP
Method in brief: as §1

ELF5 = biological target: T6, ELF5 (Homo sapiens, UniProt Q9UKW6-2 1-255)
T6 sequence: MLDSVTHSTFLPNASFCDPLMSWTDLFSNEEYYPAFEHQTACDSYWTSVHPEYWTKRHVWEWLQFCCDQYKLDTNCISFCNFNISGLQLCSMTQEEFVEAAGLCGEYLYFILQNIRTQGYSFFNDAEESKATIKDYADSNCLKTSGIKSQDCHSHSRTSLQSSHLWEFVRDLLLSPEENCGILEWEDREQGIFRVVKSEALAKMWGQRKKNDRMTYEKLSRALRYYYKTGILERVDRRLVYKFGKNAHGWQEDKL
Method in brief: as §1

ETV3 = biological target: T7, ETV3 (Homo sapiens, UniProt P41162-2 1-143)
T7 sequence: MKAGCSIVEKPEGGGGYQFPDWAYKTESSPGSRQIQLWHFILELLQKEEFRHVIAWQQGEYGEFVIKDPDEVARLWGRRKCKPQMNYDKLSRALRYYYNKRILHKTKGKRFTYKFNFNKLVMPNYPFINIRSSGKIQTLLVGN
Method in brief: as §1

ETV6 = ETV6 (Homo sapiens, UniProt P41212 1-452)
Method in brief: as §1

ETV6, sequence (P41212 whole entry): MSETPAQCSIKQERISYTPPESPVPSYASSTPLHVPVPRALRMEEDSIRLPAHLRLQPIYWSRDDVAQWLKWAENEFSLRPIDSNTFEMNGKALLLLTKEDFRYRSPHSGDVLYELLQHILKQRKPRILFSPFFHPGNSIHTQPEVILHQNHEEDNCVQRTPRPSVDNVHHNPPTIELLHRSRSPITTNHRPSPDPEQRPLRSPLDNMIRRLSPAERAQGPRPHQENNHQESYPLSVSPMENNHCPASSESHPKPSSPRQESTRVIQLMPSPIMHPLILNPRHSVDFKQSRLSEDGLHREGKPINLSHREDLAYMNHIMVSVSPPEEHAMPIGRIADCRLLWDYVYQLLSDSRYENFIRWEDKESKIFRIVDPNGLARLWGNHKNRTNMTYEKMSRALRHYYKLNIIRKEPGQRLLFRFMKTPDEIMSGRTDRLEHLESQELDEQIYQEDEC
ETV1, sequence (P50549 whole entry, the tested form may be a part): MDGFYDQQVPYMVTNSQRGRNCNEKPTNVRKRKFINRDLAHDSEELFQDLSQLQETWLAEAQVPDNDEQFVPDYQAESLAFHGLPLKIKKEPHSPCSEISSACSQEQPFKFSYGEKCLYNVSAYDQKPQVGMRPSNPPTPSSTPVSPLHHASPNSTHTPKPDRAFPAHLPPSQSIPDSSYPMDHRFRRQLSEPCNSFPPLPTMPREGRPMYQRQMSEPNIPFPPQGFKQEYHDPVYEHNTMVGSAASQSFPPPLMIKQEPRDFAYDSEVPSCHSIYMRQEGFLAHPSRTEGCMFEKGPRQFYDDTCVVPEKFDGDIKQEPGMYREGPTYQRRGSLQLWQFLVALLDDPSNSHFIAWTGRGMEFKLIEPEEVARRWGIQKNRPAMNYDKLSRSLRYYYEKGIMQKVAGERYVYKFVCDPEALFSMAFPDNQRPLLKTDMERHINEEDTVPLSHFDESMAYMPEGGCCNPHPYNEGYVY

CGTCCC
binding signal (ETV1): 1.34 fold enrichment (6-mer frequency, TF over GST control) | binding signal (ERF): 1.35 fold enrichment (6-mer frequency, TF over GST control) | binding signal (ETV3L): 1.3 fold enrichment (6-mer frequency, TF over GST control) | binding signal (ETS2): 1.38 fold enrichment (6-mer frequency, TF over GST control) | binding signal (SPDEF): 1.35 fold enrichment (6-mer frequency, TF over GST control) | binding signal (ETV7): 1.22 fold enrichment (6-mer frequency, TF over GST control) | binding signal (ELF5): 1.31 fold enrichment (6-mer frequency, TF over GST control) | binding signal (ETV3): 1.41 fold enrichment (6-mer frequency, TF over GST control) | binding signal (ETV6): 1.32 fold enrichment (6-mer frequency, TF over GST control)

From PMC7862700, “An all-to-all approach to the identification of sequence-specific readers for epigenetic DNA modifications on cytosine”
